# An excerpt weighted towards active compounds, which were near 8.9% of everything screened.
# SW480 rerep: inducers of DNA re-replication in SW480 colon cancer cells; 340,000 compounds, 1.8% hits; Potency, µM (top dose mostly 46.1 µM), for the others: at the highest dose re-replication activation, usual class: activators; AID 624297; SW480 DNA re-replication, Hoechst DNA content imaging, 48 h; also: potency is read from the fitted curve at half-maximal effect; % of control where 0% means no effect; nearly all actives have a fitted effect of over 55% in size
#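 Treated cells incubate 48 hr (37 C, 5% CO2), are stained 40 min with Hoechst, and nuclear fluorescence is enumerated; a rise in nuclei with high DNA signal marks re-replication.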
# MCF10A rerep: DNA re-replication induction in MCF 10a cells. AID 624296. 350,000 compounds, 2.9% hits. Potency, µM (highest dose often 46.1 µM), for the others: top-dose activity, positive = re-replication, hits mostly activators. MCF 10A DNA re-replication, Hoechst nuclear intensity, 48 h; also: potency is read from the fitted curve at half-maximal effect; % of control where 0% means no effect; nearly all actives have a fitted effect of over 50% in size
# KB-V1 cytotox: kills drug-selected multidrug resistant KB-V1 cells | KB-V1 MDR cells viability, CellTiter-Glo, 72 h | Potency, µM (titrated, usually from 46.1 µM), usual class: cytotoxic | 400,000 compounds, 3.4% hits; also: potency is read from the fitted curve at half-maximal effect; % is scaled to controls: 0 for no effect and ±100 for the full control effect; nearly all actives have a fitted effect of over 60% in size
#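 Cytotoxicity toward P-gp-expressing KB-V1 cells was determined as loss of CellTiter-Glo luminescence after 72 h at 37 degrees C. Compounds were tested in quantitative HTS format across a concentration range, with curves fitted to normalized data.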
# D3 antag: D3 dopamine receptor (human) antagonism. D3R cells, DiscoveRx beta-arrestin luminescence, antagonist mode; active compounds read low. AID 652054. P35462. max response, negative = inhibition, %. 360,000 compounds, 2.5% hits; in the data active = max response below about -50%; inconclusive = no clear call, values can overlap the other calls; also: % is scaled to controls: 0 for no effect and ±100 for the full control effect
# Target sequence (P35462 whole entry, looked up): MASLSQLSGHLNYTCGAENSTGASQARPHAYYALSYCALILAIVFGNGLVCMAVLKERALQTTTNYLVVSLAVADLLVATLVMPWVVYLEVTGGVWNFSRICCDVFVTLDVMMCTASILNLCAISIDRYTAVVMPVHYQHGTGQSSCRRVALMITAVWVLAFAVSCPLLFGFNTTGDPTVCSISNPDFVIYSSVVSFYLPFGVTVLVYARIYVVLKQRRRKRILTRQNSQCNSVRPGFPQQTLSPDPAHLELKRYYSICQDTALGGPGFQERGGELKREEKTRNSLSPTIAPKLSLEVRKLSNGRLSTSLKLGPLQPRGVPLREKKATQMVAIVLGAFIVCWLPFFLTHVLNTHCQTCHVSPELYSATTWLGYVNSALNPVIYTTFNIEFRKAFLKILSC
#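 Cells expressing the human receptor were seeded at 1500 cells/well, incubated overnight at 37 degrees C in 5% CO2, then exposed to library compounds with dopamine controls for 90 minutes at 37 degrees C before luminescent detection.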
# KB-3-1 cytotox: kills parental KB-3-1 adenocarcinoma cells; KB-3-1 viability, CellTiter-Glo ATP luminescence, 72 h; Potency, µM (doses to about 46.1 µM), hits mostly cytotoxic; 400,000 compounds, 1.4% hits; AID 1347075; also: potency is read from the fitted curve at half-maximal effect; % is scaled to controls: 0 for no effect and ±100 for the full control effect; nearly all actives have a fitted effect of over 60% in size
#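 Using CellTiter-Glo luminescence, growth of non-resistant KB-3-1 adenocarcinoma cells is assessed 72 h after pin-tool compound addition at 37 °C. Normalized responses across the concentration series yield fitted curves.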
# DRD3 agonist: agonists of human D3 dopamine receptor; max activation, %; AID 652048; D3R DiscoveRx beta-arrestin cells, luminescence, 90 min; P35462; 410,000 compounds, 0.58% hits; in the data active = max activation above about 30%; also: 0% is about no effect
#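 Cells at 1500/well, incubated overnight, then treated with pinned compounds (dopamine as control) for 90 min at 37 degrees C. DiscoveRx reagent added for 30 - 60 minutes at room temperature; luminescence read.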
# * hit, by the source's call; i = inactive; ? = inconclusive; . = no result shown; ! = a repeat was not active; [ ] = remark or other dose. Unless noted, calls follow the shape of the dose curve; as a rule, active = well fitted curve in the direction sought with a large enough effect; inconclusive = small, poorly fitted or top-dose-only effect, or another doubt; inactive = no such curve, though single readings can be large; an effect the other way counts as inactive or inconclusive.
SMILES,SW480 rerep,MCF10A rerep,KB-V1 cytotox,D3 antag,KB-3-1 cytotox,DRD3 agonist
COCCN(C(=O)Cc1cccs1)C(C(=O)NCc1ccc(OC)cc1)c1ccc(C)cc1 (centres undefined),1%,27%,?,12,i,-2
CC(C)NC(=O)COc1coc(CN2CCN(c3ccccc3)CC2)cc1=O,-8%,0%,i,-62*,i,1
NC(=O)C(c1ccccc1)(c1ccccc1)[C@@H]1CCN(CCc2ccc3c(c2)CCO3)C1,6%,1%,.,.,.,-17
Cc1ccc(C2CC2C(=O)NNC(=S)Nc2cccc(C)c2)cc1 (centres undefined),?,?,16µM*,27,i,0
O=S(=O)(c1ccc(Nc2ccc(-c3ccc4c(c3)OCCO4)nn2)cc1)N1CCCC1,-8%,0%,?,-4,i,16
CCCCCCCCCCCCCC(=O)Nc1ccc(/C=C/c2ccnc3ccccc23)cc1,.,.,i,.,?,.
CCOC(=O)c1ccccc1NC(=O)CSc1cc(C)[nH]c(=O)n1,.,.,i,.,i,4
O=C(CN1C(=O)NC2(CCCCC2)C1=O)Nc1ccc(F)cc1,5%,1%,i,-3,i,0
[O-][n+]1c(/C=C/c2ccccc2)ccc2ccccc21,18µM*,21µM*,i,-3,?,-6
Cc1cccc(C)c1NC(=O)CSc1nnnn1-c1ccc(C(=O)O)cc1,-4%,1%,i,-79*,i,2
CCN(Cc1ccccc1)S(=O)(=O)c1ccc(N2CCCCS2(=O)=O)cc1,.,.,?,.,?,-8
O=C(Cn1ncc2c([nH]c3ccccc32)c1=O)NCCCN1CCN(c2ccccc2)CC1,-2%,0%,i,-63*,i,6
CCC(=NCCc1c(C)[nH]c2ccccc12)C1=C(O)CC(c2ccccc2)CC1=O (centres undefined),10µM*,4.1µM*,3.7µM*,?,4.6µM*,-21
CCOC(=O)C(C)Oc1cccc2c(=O)n(CC(=O)Nc3ccc(OC)cc3)ccc12 (centres undefined),.,.,?,0,i,-11
CCCC(=O)Nc1cccc(NC(=O)CN2CCN(c3ccccc3OC)CC2)c1,?,-4%,2.6µM*,-9,i,-14
CCC(=O)N1CCc2cc(CNC(=O)c3ccc(OC)cc3)ccc21,.,.,.,.,.,-8
COc1ccc(C(NC(=O)C2CCN(CCOc3ccccc3)CC2)c2ccccn2)cc1 (centres undefined),.,.,i,?,i,4
CC(=O)c1c(N2CCOCC2)nc2ccc(Cl)cc2c1-c1ccccc1,-11%,15µM*,i,12,i,22
Cc1nc2ccccn2c1C(=O)CSc1ccccc1Cl,-9%,13%,16µM*,48,?,4
CC1=C(C(=O)N(C(C)C)C(C)C)CC(CC(=O)NCCc2ccccn2)C(=O)N1Cc1ccc(F)cc1 (centres undefined),.,.,i,7,i,-2
CCc1ccc(NC(=O)[C@H](Cc2c[nH]c3ccccc23)NC(=O)[C@@H]2Cc3ccccc3CN2)cc1,16µM*,18µM*,?,-4,5.2µM*,-13
CC(=O)N1CCc2cc(Br)cc(S(=O)(=O)N3CCN(c4cc(C)ccc4C)CC3)c21,.,.,i,.,i,6
CCOc1ccc(C2C(=O)N(C3CCCCC3)CC(=O)N2C2CCCC2)cc1OC (centres undefined),.,.,.,.,.,8
COc1ccc(OC)c2[nH]c(=O)c(CCNC(=O)COc3ccccc3)cc12,-6%,-2%,9.2µM*,25,i,2
COc1ccc(Cl)cc1C(=O)NCC(c1ccco1)N(C)C (centres undefined),-9%,10%,i,-79*,i,-16
SMILES,SW480 rerep,MCF10A rerep,KB-V1 cytotox,D3 antag,KB-3-1 cytotox,DRD3 agonist
CCOc1ccc(N2C(=O)CC(N)C2=O)cc1 (centres undefined),?,18µM*,?,13,i,-9
CCOC1=C2[C@H](c3ccccc3)N(S(=O)(=O)c3ccc(C)cc3)[C@H](C(C)C)[C@H]2n2c(=O)n(-c3ccccc3)c(=O)n2C1,.,.,i,-55*,i,-11
CS(=O)(=O)N1CCN(c2ccccc2NC(=S)NC(=O)c2cccs2)CC1,10%,4%,?,0,i,-10
CC(Sc1nc2ccccc2c(=O)n1CC1CCCO1)C(=O)N(C)Cc1ccccc1 (centres undefined),-8%,10%,i,10,?,-1
CCn1c(-c2nonc2NC(=O)c2ccccc2)nc2ccccc21,-3%,9%,?,-20,i,-9
COc1ccc(C(=O)c2sc(Nc3ccccc3)nc2N)cc1OC,?,?,15µM*,-23,?,-21
Cc1ccc(/C=C/C(=O)NC2CCCCCCC2)o1,23µM*,?,i,-61*,i,-18
CCc1ccccc1NC(=O)CSC1=C(C#N)C(c2ccc(O)c(OC)c2)C2=C(CCCC2=O)N1 (centres undefined),?,16µM*,i,1,?,0
Cc1cccc(N2C(=O)CS/C2=N\NC(=O)c2ccc(Br)cc2)c1C,11%,4%,i,-79*,i,-3
O=C(CSc1nnc(Nc2ccccc2F)s1)NCc1ccco1,1%[9.22 µM],2%,i,-59*,i,-14
CC(=O)c1ccc(N2CCN(S(=O)(=O)c3ccc4[nH]c5c(c4c3)CCCC5)CC2)cc1,.,.,i,.,i,7
COc1ccc(S(=O)(=O)/N=C2\C=C(Nc3ccc(O)cc3)C(=O)c3ccccc32)cc1,16µM*,4.6µM*,16µM*,-80*,5.2µM*,-34
O=C(NC1CC1)c1nc2c(nnn2Cc2ccccc2Cl)c(=O)[nH]1,17%,?,i,14,i,12
CN(C)CCC(O)(c1ccccc1)c1ccccc1,8%,4%,i,-28,i,-8
Cc1sc2ncnc(NCc3ccccc3)c2c1C,2%,14%,?,0,23µM*,1
Cc1ccc2nc3c(c(N)c2c1)CCN3c1ccccc1,3%,15%,?,-77*,i,-6
CN1C(=O)c2ccccc2Sc2ccc(NC(=O)c3ccc(C#N)cc3)cc21,.,.,?,.,i,-1

# Bioassay records deposited in PubChem BioAssay by National Center for Advancing Translational Sciences (NCATS).
